Results taken from PubChem BioAssay (EPA / NIEHS).
Some compounds were tested as several samples or in several runs, with calls that do not always agree. The source made the active and inactive calls. Rule for the calls: active = hit-call score of the fitted dose curve at least 0.9, where 1 is the maximum; inactive = score below 0.9.

assay: CCTE_Shafer_MEA_dev_correlation_coefficient_mean: CCTE's Neural Network Formation Assay for Mean Correlation Coefficient, Shafer Lab (AID 2284093); conditions: not given;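 for AC50: well mean pairwise spike train correlation integrated as AUC over recording days 5 to 12; potency fitted for loss of correlation relative to DMSO vehicle wells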
How it was run: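 Rat cortical cultures, 1.5 x 10^5 cells/well, dosed from day 0 for 12 days. Spontaneous spikes recorded DIV 5/7/9/12; electrode-pair correlation coefficients averaged, AUC taken. Fit in loss direction vs DMSO.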

| SMILES | AC50 | outcome |
| --- | --- | --- |
| C[n+]1ccc(-c2cc[n+](C)cc2)cc1 | 1.63 µM (active) |  |
| C/C(=C/C=C/[C@@H](C)C(=O)O)[C@H]1CN[C@H](C(=O)O)[C@H]1CC(=O)O | 1.56 µM (active) | inactive |
| CP(=O)(O)CCC(N)C(=O)O (stereo not drawn) |  | inactive |
| NCCc1cc(O)c(O)cc1O | 5.28 µM (active) |  |
| CCOP(=S)(OCC)SCS(=O)C(C)(C)C (stereo not drawn) |  | inactive |
| C[n+]1ccc(-c2ccccc2)cc1 | 8.7 µM (active) |  |
| O=C(O)CNCP(=O)(O)O |  | inactive |
| C#CCN(C)[C@H](C)Cc1ccccc1 |  | inactive |
| Cn1nc(C(F)(F)F)c(CS(=O)(=O)C2=NOC(C)(C)C2)c1OC(F)F | 32.7 µM (active) |  |
| CCCCC(CC)COC(=O)c1cc(Br)c(Br)c(Br)c1Br (stereo not drawn) | 18.8 µM (active) |  |
| CC1(C)C(C=C(Cl)c2ccc(Cl)cc2)C1C(=O)OC(C#N)c1ccc(F)c(Oc2ccccc2)c1 (stereo not drawn) | 12.8 µM (active) |  |
| CCOP(=O)(Oc1cnc(C(C)(C)C)nc1)OC(C)C (stereo not drawn) |  | inactive |
| CC1(C)[C@H](C=C(Cl)Cl)[C@H]1C(=O)OCc1c(F)c(F)cc(F)c1F | 10.7 µM (active) |  |
| CC(=O)[O-].CC(=O)[O-].O.O.O.[Pb+2] | 19.7 µM (active) |  |
| CC1(C)C(C=C(Cl)Cl)C1C(=O)O[C@H](C#N)c1cccc(Oc2ccccc2)c1 (stereo partly drawn) | 4.48 µM (active) |  |
| CCOP(=O)(OCC)OC(Cl)C(Cl)(Cl)Cl (stereo not drawn) | 1.13 µM (active) |  |
| CCOP(=O)(OCC)SCSC(C)(C)C |  | inactive |
| CC1(C)[C@@H](C=C(Cl)Cl)[C@@H]1C(=O)O[C@@H](C#N)c1ccc(F)c(Oc2ccccc2)c1 | 5.16 µM (active) |  |
| COP(=O)(OC)SCN1C(=O)c2ccccc2C1=O |  | inactive |
| CP(=O)(O)CC[C@H](N)C(=O)O |  | inactive |
| CC(=O)[O-].[Tl+] |  | inactive |

assay: UKN2_HCS_IMR90_neural_migration: University of Konstanz (UKN) Leist Lab Neural Crest Cell Migration Assay in human induced IMR90 Pluripotent Stem Cells (UKN2) (AID 2284204); conditions: actives raise or lower the signal
How it was run: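 High-content imaging of calcein-AM and Hoechst stained cells quantifies migration into a stopper-defined gap after 24 h compound exposure. Neural crest cells from IMR90 iPSC migrated 24 h in EGF/FGF N2-S medium before dosing; DMSO baseline.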

| SMILES | outcome | AC50 |
| --- | --- | --- |
| C[n+]1ccc(-c2cc[n+](C)cc2)cc1 | inactive |  |
| C/C(=C/C=C/[C@@H](C)C(=O)O)[C@H]1CN[C@H](C(=O)O)[C@H]1CC(=O)O | inactive |  |
| CP(=O)(O)CCC(N)C(=O)O (stereo not drawn) | inactive |  |
| [O-][Cl+3]([O-])([O-])O | inactive |  |
| CCOP(=S)(OCC)SCS(=O)C(C)(C)C (stereo not drawn) | inactive |  |
| C[n+]1ccc(-c2ccccc2)cc1 | inactive |  |
| Cn1nc(C(F)(F)F)c(CS(=O)(=O)C2=NOC(C)(C)C2)c1OC(F)F | inactive |  |
| CC1(C)C(C=C(Cl)c2ccc(Cl)cc2)C1C(=O)OC(C#N)c1ccc(F)c(Oc2ccccc2)c1 (stereo not drawn) | inactive |  |
| CCOP(=O)(Oc1cnc(C(C)(C)C)nc1)OC(C)C (stereo not drawn) | inactive |  |
| CC1(C)[C@H](C=C(Cl)Cl)[C@H]1C(=O)OCc1c(F)c(F)cc(F)c1F | inactive |  |
| CC(=O)[O-].CC(=O)[O-].O.O.O.[Pb+2] |  | 32.8 µM (active) |
| CC1(C)C(C=C(Cl)Cl)C1C(=O)O[C@H](C#N)c1cccc(Oc2ccccc2)c1 (stereo partly drawn) | inactive |  |
| CCOP(=O)(OCC)OC(Cl)C(Cl)(Cl)Cl (stereo not drawn) | inactive |  |
| CCOP(=O)(OCC)SCSC(C)(C)C | inactive |  |
| COP(=O)(OC)SCN1C(=O)c2ccccc2C1=O | inactive |  |
| CC(=O)[O-].[Tl+] | inactive |  |
